Experimental findings from PMC5540273 (PLoS ONE, 2017) are described below.

Structures are written as SMILES.
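Further: KINOMEscan kinase panel screen.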

The test has as its system T1, p38-gamma.
T1 construct: gene MAPK12
The note with it: concentration: 1 μM, replicates: in singlicate; n = 1.
Take `COc1cccc(C2=C(Nc3cc(Cl)c(O)c(Cl)c3)C(=O)NC2=O)c1` [SB-390767]: the “%Inh” value is reported as 0%. Regarding `COc1cc2ncnc(Nc3cccc(Br)c3)c2cc1OC.Cl` [GI230329], the “%Inh” value was found to be 66%. Regarding `CNC(=O)c1ccc(C)c(-n2c(C)cc(OCc3ccc(F)cc3F)c(Br)c2=O)c1`, the “%Inh” value is on record as 0%. As to `COc1ccc(Nc2nccc(NCCNC(=O)Nc3cc(C)ccc3C)n2)cc1` [GSK1379899], the “%Inh” value was 0%. Under `COC(=O)C(NC(=O)NC1CCN(c2ccnc(Nc3ccc(F)cc3)n2)C1)c1ccccc1` (stereo not shown) [GSK1379712] stands 23%; under `O=C1NC(=O)C(c2ccc(Cl)cc2)=C1Nc1cccc(Cl)c1` [SB-317651], 11%; under `Cn1cncc1C(=O)NC1CCN(c2ccnc(Nc3ccc(F)cc3)n2)C1` (stereo not shown) [GSK1379717], 0%. For the compound `Nc1cccc(-c2ccc3c(N)n[nH]c3c2)n1` [GSK2192730], the “%Inh” value is given as 0%.

Regarding `Fc1ccc(-c2nn3cccc(F)c3c2-c2ccncc2)cc1` [GW475620], the “%Inh” value is recorded as 0%. On to `CNc1nc(-c2ccc3c(N)n[nH]c3c2)cc(N2C[C@@H](C(=O)Nc3ccccc3)CC[C@H]2C)n1` [GSK2298859], for which the “%Inh” value was found to be 0%. As to `CC(=O)c1c(C)c2cnc(Nc3ccn(C)n3)nc2n(C2CCCC2)c1=O`, the “%Inh” value was determined as 0%. Turning to `Cc1ccc(-c2nc(Nc3ccncc3)c3ccccc3n2)s1` [GSK189015], the “%Inh” value stood at 12%. As to `Cc1ccccc1-c1cc(-c2c[nH]nc2-c2ccccn2)ccn1` [GW680061], the “%Inh” value was 0%.

Regarding `Cn1cnc2c(N)ncnc21` [SKF-97623], the “%Inh” value was 0%. On to `COc1ccc(Nc2nccc(N3CCC(NC(=O)C(C)c4ccc(Cl)cc4)CC3)n2)cc1` (stereo not shown) [GSK1379812], for which the “%Inh” value is on record as 2%. For the compound `FC(F)(F)c1ccccc1-c1cc(-c2c[nH]nc2-c2ccccn2)ccn1` [GW679396], the “%Inh” value is 0%. Consider `Cc1ccc(NC(=O)Nc2ccc(Cl)cc2)cc1-c1ccc(C(=O)Nc2ccncc2)cc1` [GSK1398472], for which the “%Inh” value is listed as 23%.

Turning to `O=C1NC(=O)C(c2ccc(Cl)cc2)=C1Nc1ccc(O)cc1` [SB-340867], the “%Inh” value is 0%. Next, `COc1nccc(-c2c(-c3ccc(F)cc3)ncn2CCCN2CCOCC2)n1` [SB-282852]: 46%; `Nc1ncnc2occ(-c3ccc4c(c3)CCN4C(=O)Cc3cc(F)ccc3F)c12` [GSK2645446]: 7%. Next, `Cc1ccc(NC(=O)Nc2ccc(Cl)c(C(F)(F)F)c2)cc1-c1ccc(C(=O)Nc2ccncc2)cc1` [GSK1398470]: 27%; `CS(=O)(=O)CCNCc1nc(-c2ccc3ncnc(Nc4ccc5c(cnn5Cc5ccccc5)c4)c3c2)cs1.Cl.Cl` [GW569716]: 0%; `CN1c2ccc(-c3ccc(C(N)=O)cc3)cc2-c2[nH]ncc2S1(=O)=O`: 0%. `COc1ccc(CSc2nnc(-c3ccc4ncsc4c3)o2)cc1C(F)(F)F`: the “%Inh” value stood at 0%. As for `COc1ccc(CSc2nnc(-c3ccc4c(c3)CCO4)o2)cc1`, the “%Inh” value came out at 0%. Take `COC(=O)C(Cc1ccccc1)NC(=O)NC1CCN(c2ccnc(Nc3ccc(F)cc3)n2)C1` (stereo not shown) [GSK1379714]: the “%Inh” value turned out to be 12%.

`COc1ccc(Nc2nccc(-c3ccc(NC(=O)c4cc5cc(F)ccc5[nH]4)cc3)n2)cc1` [GSK1229496]: the “%Inh” value is recorded as 1%.

As for `O=c1cc(N2CCOCC2)nc2n(Cc3ccccc3F)ccn12` [GSK2297428], the “%Inh” value was 0%. In the case of `COc1ccc(Nc2nccc(N3CCC(NC(=O)c4cc5ccccc5s4)C3)n2)cc1` (stereo not shown) [GSK1379738], the “%Inh” value amounted to 9%.

Consider `CC(=O)c1cccc(NC(=O)NC2CCN(c3ccnc(Nc4ccc(F)cc4)n3)C2)c1` (stereo not shown) [GSK1379710], for which the “%Inh” value was 3%.

Consider `O=C(Nc1n[nH]c2nc(-c3cccs3)c(Br)cc12)C1CCCC1` [SB-743341], for which the “%Inh” value came out at 13%. Under `COc1ccc(-c2coc3ccc(-c4nnc(C)o4)cc23)cc1` stands 0%; under `CSc1ccc(-c2nc3n(c2-c2ccncc2)CCC3)cc1` [SKF-105561], 30%; under `O=C(Nc1n[nH]c2nc(-c3ccco3)c(Br)cc12)C1CCN(Cc2ccccc2)C1.O=C(O)[C@H](O)[C@@H](O)C(=O)O` (stereo not shown) [SB-742034], 20%. For `Cn1cncc1-c1cc2c(Nc3ccc(OCc4ccccc4)cc3)ncnc2cn1` [GW281179], the “%Inh” value is 0%. Next, `O=C(Nc1n[nH]c2cc(-c3ccsc3)ccc12)C1CC1` [SB-732932]: 28%; `Cl.Cl.Cl.N#Cc1ccc(CCNc2nccc(-c3cccc(CN4CCNCC4)c3)n2)cc1` [GSK2137462]: 27%.
